The values below come from PubChem BioAssay (NCI).

This is part of a sample that, as a whole, favours compounds with a hit. Of some 83,000 tested, about 20% had one in any assay.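 Values shown are percent growth following 48 h exposure of cells in 96-well plates to a single concentration of compound; below 10 was considered active.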 Values without a mark were called inactive. Activity calls are given as the source filed them.

Some test systems named below: HCT-15 colon; HT29 colon; SNB-75 CNS; SNB-19 CNS; U251 CNS; PC-3 prostate; SK-MEL-5 melanoma; UACC-62 melanoma; LOX IMVI melanoma; SK-MEL-28 melanoma.
Holding throughout (test): NCI-60 one-dose screen, 48 h (100 = growth as untreated, 0 = no growth, -100 = all killed)
Details in all cases: 10 µM unless noted

Regarding `Cc1cc(Cl)ccc1NC(=O)Nc1ccc(-c2ccc3c(c2)NC(=O)/C3=C\c2ccc[nH]2)cc1`, the growth was 92.6% in the experiment with HCT-15 colon; 109% with HT29 colon; 99.4% with SNB-75 CNS; 94.5% with SNB-19 CNS; 103% in the experiment with U251 CNS; 104% in the experiment on PC-3 prostate. Further, the growth is 106% in the experiment with SK-MEL-5 melanoma, 98.5% with UACC-62 melanoma, 101% in the experiment with LOX IMVI melanoma and 114% in the experiment on SK-MEL-28 melanoma.

For the molecule `O=C(NNC(=S)NC(=O)c1ccccc1)c1ccc(OCc2nc3ccc(Cl)cc3[nH]2)cc1`, the growth in the experiment with HCT-15 colon is -75.1% (active); in the experiment on HT29 colon, -6.38% (active); in the experiment on SNB-75 CNS it was -17.8% (active); with SNB-19 CNS, -12.9% (active); with U251 CNS, -71.4% (active); with PC-3 prostate, 2.48% (active). For the same molecule, the growth in the experiment on SK-MEL-5 melanoma was -73.4% (active); with UACC-62 melanoma, -88.4% (active); in the experiment on LOX IMVI melanoma, -92.2% (active); with SK-MEL-28 melanoma it was -82.7% (active).

Take `O=C(N/N=C/c1ccc(Cl)cc1)c1ccc(OCc2nc3ccc(Cl)cc3[nH]2)cc1`: the growth with HCT-15 colon was -47.1% (active); in the experiment with HT29 colon, -55.7% (active); in the experiment on SNB-75 CNS, 53.9%; with SNB-19 CNS, 35%; in the experiment with U251 CNS, -88.5% (active); in the experiment on PC-3 prostate it was -10.1% (active). In addition, the growth in the experiment with SK-MEL-5 melanoma was 52.2%; with UACC-62 melanoma, 47.5%; in the experiment on LOX IMVI melanoma, -81% (active); with SK-MEL-28 melanoma it was 41%.

Turning to `COc1ccc(-c2nc3ccc(-c4nnc(SCc5ccccc5)o4)cc3[nH]2)cc1OC`, the growth in the experiment with HCT-15 colon is 35.6%; with HT29 colon, 52.9%; in the experiment with SNB-75 CNS, -54.2% (active); with SNB-19 CNS, 28.1%; in the experiment on U251 CNS, 0.298% (active); in the experiment with PC-3 prostate, 50.9%. The growth was 39.7% in the experiment on SK-MEL-5 melanoma, 0.287% (active) with UACC-62 melanoma, 7.48% (active) with LOX IMVI melanoma and 30.6% in the experiment with SK-MEL-28 melanoma.

Regarding `O=C1N/C(=N\c2nccs2)S/C1=C\c1ccc([N+](=O)[O-])cc1`, the growth was 16% with HCT-15 colon; 17.2% in the experiment on HT29 colon; 34.1% in the experiment on SNB-75 CNS; 9.41% (active) in the experiment on SNB-19 CNS; 7.89% (active) with U251 CNS; 17.6% in the experiment with PC-3 prostate. Moreover, the growth in the experiment on SK-MEL-5 melanoma was -8.09% (active); in the experiment on UACC-62 melanoma, 2.3% (active); with LOX IMVI melanoma, 12.5%; with SK-MEL-28 melanoma, 6.49% (active).

Regarding `C=CC[n+]1cccc2c3ccccc3ccc21`, the growth in the experiment on HCT-15 colon is 94.7%; in the experiment with HT29 colon, 47.3%; in the experiment with SNB-75 CNS, 49.8%; with SNB-19 CNS, 26.5%; with U251 CNS, 16.6%; with PC-3 prostate, 43.7%. For the same molecule, the growth with SK-MEL-5 melanoma was -39.8% (active); with UACC-62 melanoma it was 61%; with LOX IMVI melanoma, 61.8%; in the experiment on SK-MEL-28 melanoma, 69%.

On to `Cn1cc(-c2cc(N)n3nc(-c4c[nH]c5ccc(F)cc45)cc3n2)c2cccnc21`, for which the growth in the experiment on HCT-15 colon was -52.3% (active); in the experiment with HT29 colon, -70.1% (active); in the experiment with SNB-75 CNS it was -48.5% (active); in the experiment with SNB-19 CNS, -24.8% (active); in the experiment on U251 CNS, -84.7% (active); in the experiment on PC-3 prostate, -45.3% (active). Besides, the growth in the experiment with SK-MEL-5 melanoma was -98.4% (active); with UACC-62 melanoma, -93.6% (active); in the experiment with LOX IMVI melanoma it was -97.9% (active); in the experiment with SK-MEL-28 melanoma, -92.6% (active).

In the case of `CC(=O)c1ccc2c(N)c(C(=O)Nc3ccc(C(F)(F)F)cc3)sc2n1`, the growth was 40.7% in the experiment on HCT-15 colon; 82.2% with HT29 colon; 84.7% in the experiment on SNB-75 CNS; 67.9% in the experiment on SNB-19 CNS; 72.6% in the experiment with U251 CNS; 70.2% with PC-3 prostate. For the same molecule, the growth with SK-MEL-5 melanoma is -5% (active); with UACC-62 melanoma, 59.7%; in the experiment on LOX IMVI melanoma, 37.8%; in the experiment with SK-MEL-28 melanoma, 87.2%.

`CN1CCN(CCS(=O)(=O)Nc2cc(-c3ccc4ncnc(Nc5ccc(F)c(Cl)c5)c4c3)cnc2Cl)CC1`: the growth in the experiment on HCT-15 colon is 24.5%; with HT29 colon it was 12%; in the experiment with SNB-75 CNS it was 22.1%; in the experiment with SNB-19 CNS, 10.1%; with U251 CNS, 16.5%; with PC-3 prostate it was 20.2%. For the same molecule, the growth in the experiment with SK-MEL-5 melanoma is -75.9% (active); with UACC-62 melanoma, -3.28% (active); in the experiment with LOX IMVI melanoma it was -57.5% (active); in the experiment with SK-MEL-28 melanoma, 4.33% (active).

On to `COc1c2c(c(Br)c3c1C(CCc1ccccc1)N(C)CC3)OCO2` (stereo not given), for which the growth with HCT-15 colon is 24.6%; with HT29 colon it was 16.5%; with SNB-75 CNS it was 63.8%; in the experiment with SNB-19 CNS, 36.8%; with U251 CNS, 43.3%; in the experiment with PC-3 prostate, 41.3%. For the same molecule, the growth is 25.3% in the experiment with SK-MEL-5 melanoma, 16.3% in the experiment with UACC-62 melanoma, 6% (active) with LOX IMVI melanoma and 19.2% with SK-MEL-28 melanoma.

With `O=C(NN1C(=O)/C(=C/C=C/c2ccc([N+](=O)[O-])o2)SC1=S)c1ccc(O)cc1`, the growth with HCT-15 colon was -73% (active); in the experiment with HT29 colon, -67.7% (active); with SNB-75 CNS, -65.1% (active); with SNB-19 CNS, -100% (active); in the experiment with U251 CNS it was -91.4% (active); in the experiment on PC-3 prostate it was -67.2% (active). The growth with SK-MEL-5 melanoma is -100% (active); in the experiment with UACC-62 melanoma, -99.3% (active); in the experiment with LOX IMVI melanoma it was -84.8% (active); in the experiment on SK-MEL-28 melanoma it was -100% (active).
